Experimental data taken from the supplement of paper PMC10849652.
Of roughly 8,800 targets only a part is listed; those with a hit were picked by preference. About 0.5% of all pairs of compound and target were hits.

Experiments:
Test in all cases: log2 fold change, soluble protein after heating vs DMSO (PISA); higher = thermal stabilisation; K562 lysate, 10 uM; active = over 0.2 and 3.5 SD of the protein, either way, in both replicates (recomputed)
[1] = compound: C1=CC=C(C=C1)[C@H](COC2=CC3=C(C=C2)NC(=O)N3)NC(=O)C4=CC=CN(C4=O)CC5=CC(=C(C=C5)F)F
Summary of the method: (§1)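 Dounce homogenisation of K562 pellets in PBS pH 7.4 with 1 mM MgCl2 produced a crude extract, used at 1 mg/mL protein. Exposure to 10 μM compound lasted 30 min, and aliquots were then heated for 3 min across 48°C-58°C, pooled and brought to 0.5% NP-40 at 4°C. The supernatant after 21,000xg for 90 min was quantified by TMTpro 16plex LC-MS/MS with channel sums equalised. Duplicate values are given as log-two fold change in thermal stability relative to solvent controls.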

[2] = compound: CC1=C(SC2=C1C(=N[C@H](C3=NN=C(N32)C)CC(=O)N)C4=CC=C(C=C4)Cl)C
Summary of the method: as §1

[3] = compound: CC1=C2C(=CC=C1)N=C(N(C2=O)C3=CC=CC=C3C)CN4C=NC5=C(N=CN=C54)N
Summary of the method: as §1

[4] = compound: Cc1sc2c(c1C)C(c1ccc(Cl)cc1)=N[C@@H](CC(=O)OC(C)(C)C)c1nnc(C)n1-2
Summary of the method: as §1

[5] = compound: c1ccc([C@@H]2C[C@H]2NC2CCNCC2)cc1
Summary of the method: as §1

Measured: log2 fold change

NLRP2 (UniProt Q9NX02)
Chain of UniProt Q9NX02 (Q9NX02 whole entry, looked up): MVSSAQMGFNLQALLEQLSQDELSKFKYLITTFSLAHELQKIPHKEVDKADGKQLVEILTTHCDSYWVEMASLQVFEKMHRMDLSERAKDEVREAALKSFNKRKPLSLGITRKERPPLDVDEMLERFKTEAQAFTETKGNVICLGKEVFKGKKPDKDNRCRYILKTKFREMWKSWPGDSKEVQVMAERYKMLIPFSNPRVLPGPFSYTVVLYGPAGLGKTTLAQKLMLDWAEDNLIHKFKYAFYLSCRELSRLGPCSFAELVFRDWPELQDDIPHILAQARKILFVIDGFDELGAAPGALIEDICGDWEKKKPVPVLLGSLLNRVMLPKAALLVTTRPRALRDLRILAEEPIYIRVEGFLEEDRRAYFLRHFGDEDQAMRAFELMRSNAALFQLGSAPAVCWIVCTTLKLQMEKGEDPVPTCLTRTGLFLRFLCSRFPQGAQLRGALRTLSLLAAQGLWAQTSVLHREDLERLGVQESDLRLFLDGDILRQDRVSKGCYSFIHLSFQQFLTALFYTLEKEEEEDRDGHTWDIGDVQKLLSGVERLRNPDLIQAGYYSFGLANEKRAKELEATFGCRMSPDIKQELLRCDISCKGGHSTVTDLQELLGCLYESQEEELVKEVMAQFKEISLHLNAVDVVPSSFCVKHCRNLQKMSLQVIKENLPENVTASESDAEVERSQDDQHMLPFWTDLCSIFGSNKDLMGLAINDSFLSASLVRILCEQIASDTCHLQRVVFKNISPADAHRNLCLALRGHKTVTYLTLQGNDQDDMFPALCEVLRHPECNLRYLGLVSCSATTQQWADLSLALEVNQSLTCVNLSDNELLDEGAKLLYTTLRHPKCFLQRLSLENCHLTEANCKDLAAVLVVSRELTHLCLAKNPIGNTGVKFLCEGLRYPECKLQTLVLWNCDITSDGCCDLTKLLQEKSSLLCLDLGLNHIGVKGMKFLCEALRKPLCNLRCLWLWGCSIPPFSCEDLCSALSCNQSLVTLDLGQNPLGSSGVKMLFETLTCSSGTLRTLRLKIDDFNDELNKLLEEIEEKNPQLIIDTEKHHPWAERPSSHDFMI
inactive: [1] -0.01 | [2] -0.027 | [3] -0.015 | [4] 0.03 | [5] 0.093

PAGE2B (UniProt Q5JRK9)
Chain of UniProt Q5JRK9 (Q5JRK9 whole entry, looked up): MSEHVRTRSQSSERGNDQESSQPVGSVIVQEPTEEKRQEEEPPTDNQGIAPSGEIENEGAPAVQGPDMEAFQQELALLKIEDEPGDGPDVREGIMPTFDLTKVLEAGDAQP
inactive: [3] -0.031 | [4] -0.072 | [5] 0.182

OAT (UniProt P04181)
Chain of UniProt P04181 (P04181 whole entry, looked up): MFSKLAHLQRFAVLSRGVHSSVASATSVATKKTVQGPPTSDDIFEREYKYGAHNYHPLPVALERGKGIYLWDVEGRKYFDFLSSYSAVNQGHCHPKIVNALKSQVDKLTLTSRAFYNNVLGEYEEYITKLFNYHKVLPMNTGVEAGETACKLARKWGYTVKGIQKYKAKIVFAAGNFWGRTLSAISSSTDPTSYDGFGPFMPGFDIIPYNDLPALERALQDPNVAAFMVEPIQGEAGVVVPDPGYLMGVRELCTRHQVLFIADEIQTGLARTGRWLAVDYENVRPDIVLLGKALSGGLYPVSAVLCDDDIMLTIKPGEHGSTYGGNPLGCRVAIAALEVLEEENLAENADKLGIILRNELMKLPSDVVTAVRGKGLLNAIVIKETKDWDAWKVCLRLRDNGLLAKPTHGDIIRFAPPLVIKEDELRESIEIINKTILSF
inactive: [1] 0.029 | [2] 0.031 | [3] 0.038 | [4] 0.034 | [5] -0.018

P2RY1 (UniProt P47900)
Chain of UniProt P47900 (P47900 whole entry, looked up): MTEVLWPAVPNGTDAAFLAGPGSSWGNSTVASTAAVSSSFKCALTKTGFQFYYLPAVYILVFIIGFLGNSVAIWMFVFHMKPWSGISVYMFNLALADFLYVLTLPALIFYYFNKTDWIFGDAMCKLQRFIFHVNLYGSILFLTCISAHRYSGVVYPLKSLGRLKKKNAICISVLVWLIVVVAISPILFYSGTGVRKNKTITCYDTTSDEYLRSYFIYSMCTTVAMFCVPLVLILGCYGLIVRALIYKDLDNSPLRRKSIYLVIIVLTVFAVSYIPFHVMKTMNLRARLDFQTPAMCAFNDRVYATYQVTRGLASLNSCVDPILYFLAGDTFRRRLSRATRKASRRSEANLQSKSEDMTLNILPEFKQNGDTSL
inactive: [1] -0.153 | [2] 0.163 | [4] -0.047 | [5] -0.022

MT-CYB (UniProt P00156)
inactive: [1] 0.062 | [2] -0.091 | [3] -0.052 | [4] -0.132 | [5] -0.468

PAPOLG (UniProt Q9BWT3)
Chain of UniProt Q9BWT3 (Q9BWT3 whole entry, looked up): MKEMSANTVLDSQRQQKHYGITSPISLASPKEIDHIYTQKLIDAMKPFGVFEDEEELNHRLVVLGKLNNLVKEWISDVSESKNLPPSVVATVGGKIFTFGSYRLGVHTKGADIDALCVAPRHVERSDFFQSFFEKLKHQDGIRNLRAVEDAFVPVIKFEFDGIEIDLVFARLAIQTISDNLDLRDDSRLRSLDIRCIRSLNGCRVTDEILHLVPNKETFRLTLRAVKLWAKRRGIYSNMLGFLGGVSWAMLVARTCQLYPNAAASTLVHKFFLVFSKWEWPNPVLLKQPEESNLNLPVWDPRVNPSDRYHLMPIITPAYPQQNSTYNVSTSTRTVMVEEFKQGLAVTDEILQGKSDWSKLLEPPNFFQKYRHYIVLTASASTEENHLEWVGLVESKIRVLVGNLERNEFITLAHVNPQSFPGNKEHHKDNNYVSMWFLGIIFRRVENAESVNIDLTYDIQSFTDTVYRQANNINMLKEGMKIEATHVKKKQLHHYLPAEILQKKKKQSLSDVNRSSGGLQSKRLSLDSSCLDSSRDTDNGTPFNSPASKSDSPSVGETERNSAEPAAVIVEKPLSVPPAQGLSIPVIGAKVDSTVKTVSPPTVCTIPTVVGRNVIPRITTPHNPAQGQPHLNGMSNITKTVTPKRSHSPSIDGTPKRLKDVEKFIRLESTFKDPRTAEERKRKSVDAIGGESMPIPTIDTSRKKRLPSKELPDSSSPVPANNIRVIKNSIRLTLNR
inactive: [3] 0.064 | [4] 0.074 | [5] -0.107

ORC3 (UniProt Q9UBD5)
inactive: [5] -0.276

OSBPL1A (UniProt Q9BXW6)
Chain of UniProt Q9BXW6 (Q9BXW6 whole entry, looked up): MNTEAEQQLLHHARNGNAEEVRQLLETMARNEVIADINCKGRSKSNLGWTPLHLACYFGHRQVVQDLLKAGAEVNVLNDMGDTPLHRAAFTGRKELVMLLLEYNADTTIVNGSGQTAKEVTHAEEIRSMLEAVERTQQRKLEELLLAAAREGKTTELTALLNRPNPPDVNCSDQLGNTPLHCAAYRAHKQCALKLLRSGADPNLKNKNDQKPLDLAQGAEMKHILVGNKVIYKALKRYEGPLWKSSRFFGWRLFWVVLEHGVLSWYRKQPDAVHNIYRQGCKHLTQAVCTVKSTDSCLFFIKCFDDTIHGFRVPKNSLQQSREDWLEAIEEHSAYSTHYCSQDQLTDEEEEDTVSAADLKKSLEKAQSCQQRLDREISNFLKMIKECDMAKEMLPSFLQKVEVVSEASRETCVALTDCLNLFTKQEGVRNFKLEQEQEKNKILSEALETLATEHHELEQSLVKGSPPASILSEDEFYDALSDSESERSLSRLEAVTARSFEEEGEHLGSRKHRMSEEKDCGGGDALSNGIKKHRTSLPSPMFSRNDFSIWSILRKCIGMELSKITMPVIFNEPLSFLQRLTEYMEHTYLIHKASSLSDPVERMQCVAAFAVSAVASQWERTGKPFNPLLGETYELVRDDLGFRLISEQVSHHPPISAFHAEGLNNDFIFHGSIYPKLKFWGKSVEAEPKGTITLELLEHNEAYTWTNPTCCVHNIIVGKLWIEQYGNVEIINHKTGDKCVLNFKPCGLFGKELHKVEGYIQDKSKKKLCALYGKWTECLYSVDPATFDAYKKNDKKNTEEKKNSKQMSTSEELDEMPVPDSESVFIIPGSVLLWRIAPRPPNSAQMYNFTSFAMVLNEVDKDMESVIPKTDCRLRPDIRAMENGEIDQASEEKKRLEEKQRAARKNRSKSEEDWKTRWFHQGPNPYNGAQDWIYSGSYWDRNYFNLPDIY
inactive: [1] -0.089 | [2] 0.007 | [4] -0.144 | [5] -0.084

OGFR (UniProt Q9NZT2)
inactive: [1] -0.016 | [2] 0.001 | [3] 0.012 | [4] -0.038 | [5] 0.088

MYO10 (UniProt Q9HD67)
inactive: [1] -0.122 | [2] 0.104 | [3] 0.165 | [5] 0.024

NRIP1 (UniProt P48552)
Chain of UniProt P48552 (P48552 whole entry, looked up): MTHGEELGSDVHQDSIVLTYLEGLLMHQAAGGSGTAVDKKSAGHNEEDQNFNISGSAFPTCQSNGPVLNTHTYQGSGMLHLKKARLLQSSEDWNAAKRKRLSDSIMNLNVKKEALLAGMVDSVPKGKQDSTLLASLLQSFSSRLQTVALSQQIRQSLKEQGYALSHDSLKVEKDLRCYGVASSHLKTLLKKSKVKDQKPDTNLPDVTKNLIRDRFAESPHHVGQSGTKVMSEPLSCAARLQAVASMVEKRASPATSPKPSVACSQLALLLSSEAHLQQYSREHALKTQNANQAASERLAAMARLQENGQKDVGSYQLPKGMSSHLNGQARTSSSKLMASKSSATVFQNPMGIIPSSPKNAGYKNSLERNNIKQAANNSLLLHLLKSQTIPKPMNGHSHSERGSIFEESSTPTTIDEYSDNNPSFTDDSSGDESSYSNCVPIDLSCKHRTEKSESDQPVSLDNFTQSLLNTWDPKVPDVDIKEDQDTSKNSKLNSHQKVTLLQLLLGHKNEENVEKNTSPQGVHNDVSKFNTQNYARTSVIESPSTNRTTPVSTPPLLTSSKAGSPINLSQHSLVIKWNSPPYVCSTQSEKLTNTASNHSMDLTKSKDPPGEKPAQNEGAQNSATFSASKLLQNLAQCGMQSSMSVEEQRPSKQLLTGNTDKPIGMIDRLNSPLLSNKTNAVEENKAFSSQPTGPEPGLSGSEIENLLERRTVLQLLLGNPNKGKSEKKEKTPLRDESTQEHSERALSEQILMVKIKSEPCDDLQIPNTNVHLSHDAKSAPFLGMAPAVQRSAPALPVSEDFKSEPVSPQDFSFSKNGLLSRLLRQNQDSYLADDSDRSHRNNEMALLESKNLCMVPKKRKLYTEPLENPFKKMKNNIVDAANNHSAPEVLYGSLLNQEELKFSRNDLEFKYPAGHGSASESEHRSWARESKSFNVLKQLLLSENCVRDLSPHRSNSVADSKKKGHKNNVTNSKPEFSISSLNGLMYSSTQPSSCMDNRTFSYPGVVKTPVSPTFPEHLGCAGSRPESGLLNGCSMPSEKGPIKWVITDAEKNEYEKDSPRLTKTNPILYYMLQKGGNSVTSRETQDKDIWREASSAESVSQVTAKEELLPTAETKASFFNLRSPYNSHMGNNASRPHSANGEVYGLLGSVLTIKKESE
inactive: [1] 0.058 | [2] 0.112 | [4] -0.071 | [5] -0.069

NUMB isoform 2 (UniProt P49757)
inactive: [4] -0.207

ORC3 isoform 2 (UniProt Q9UBD5)
inactive: [1] 0.005 | [2] -0.031 | [3] 0.014 | [4] 0.021 | [5] 0.047

NUDT5 (UniProt Q9UKK9)
inactive: [1] 0.053 | [2] -0.126 | [3] -0.012 | [4] -0.097 | [5] -0.158

NUP133 (UniProt Q8WUM0)
inactive: [1] 0.05 | [2] 0.046 | [3] 0.014 | [4] 0.025 | [5] -0.052

NFIC (UniProt P08651)
inactive: [1] 0.023 | [2] 0.018 | [3] -0.056 | [4] 0.052 | [5] -0.177

NTMT1 (UniProt Q9BV86)
Chain of UniProt Q9BV86 (Q9BV86 whole entry, looked up): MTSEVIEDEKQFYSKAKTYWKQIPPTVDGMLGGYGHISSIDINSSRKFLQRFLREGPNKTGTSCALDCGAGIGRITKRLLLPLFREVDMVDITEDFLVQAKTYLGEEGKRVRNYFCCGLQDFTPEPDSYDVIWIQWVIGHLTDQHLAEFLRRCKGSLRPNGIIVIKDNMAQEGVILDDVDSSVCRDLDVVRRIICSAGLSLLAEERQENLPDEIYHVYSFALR
inactive: [1] -0.01 | [2] -0.036 | [3] -0.019 | [4] 0.02 | [5] 0.098
